An excerpt weighted towards active compounds, which were near 2.9% of everything screened.
LDHA inh = blocks human lactate dehydrogenase A; P00338; purified LDHA, NADH/diaphorase-resazurin fluorescence; stronger effect = lower value; activity change, % (values are at about 110 or 230 µM); 480,000 tested, 0.15% active; in the data active = activity change below about -30%; inconclusive = mostly about -25% to -30%
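Human LDH5 (2 nM) was incubated with 0.06 mM NADH and 0.2 mM pyruvate for 5 min at room temperature in Tris pH 7.4. Remaining NADH was coupled through diaphorase/resazurin, and resorufin fluorescence was read at 0 and 20 min.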
GLP1R inv ag = inverse agonists of human GLP-1 receptor; HEK293 GLP-1R CRE-luciferase, luminescence, 24 h; GLP-1R form is constitutively active; 410,000 tested, 1.6% active; AID 624417; Potency, µM (top dose mostly 38.3 µM), usual class: inhibitors; P43220; note: nearly all actives have a fitted effect of over 55% in size
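Cells are plated, allowed 12 hours at 37 deg C, then treated with compounds for 24 hr before luciferase detection reagent is added and luminescence is read after 12 min at room temperature. The HEK293 line carries constitutively active GLP-1R with a cAMP-responsive reporter.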
ClpP mod = qHTS Assay for Activators of ClpP; ATP-dependent Clp protease proteolytic subunit (Bacillus subtilis (strain 168)), P80244; purified B. subtilis ClpP, FRET peptide cleavage, 20 min; Potency, µM (top dose mostly 57.5 µM); 340,000 tested, 1.9% active; active = well fitted falling curve with a large enough effect; inconclusive = small, poorly fitted or top-dose-only effect; inactive = no such curve, though single readings can be large or run the other way; note: the source files actives as falling curves though it sought activators and does not explain the sign; nearly all actives have a fitted effect of over 65% in size
Target sequence (P80244 whole entry, looked up): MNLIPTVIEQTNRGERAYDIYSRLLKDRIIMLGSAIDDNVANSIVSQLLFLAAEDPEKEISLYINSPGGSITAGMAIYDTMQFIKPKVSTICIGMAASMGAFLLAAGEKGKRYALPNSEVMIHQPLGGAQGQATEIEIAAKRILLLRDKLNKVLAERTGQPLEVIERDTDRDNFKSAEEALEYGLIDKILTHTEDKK
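ClpP 10 microg/mL final, pH 8 Tris/KCl buffer with BSA, glycerol, Tween-20; compound pinned in; FRET-FV substrate; RT 20 min; Ex320/Em430; ΔFRET vs ADEP 5.8 microM, DMSO, no enzyme.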
p53 reactivation = mutant p53 re-activation in reporter cells. H1299 p53-A138V BP100-luciferase reporter, luminescence, 24 h. Potency, µM (highest dose often 92.2 µM), usual class: activators. 320,000 tested, 0.063% active. AID 504706; note: nearly all actives have a fitted effect of over 45% in size
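p53-null H1299 cells stably carrying temperature-sensitive p53-A138V and a BP100-luciferase reporter were pinned with compounds (4-point, 1:5 series) and held 24 hrs at 37 deg C. Luminescence was read 10 min after detection reagent.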
GLP-1R agonist = GLP-1 receptor (human) agonism; HEK293 GLP-1R CRE-luciferase, luminescence, 4-6 h; cells express a hypersensitive GLP-1R form; 380,000 tested, 0.007% active; Potency, µM (series often up to 45.6 µM), actives largely listed as activators
GLP1R cytotox = cytotoxicity in counter-screen for GLP-1R inverse agonists | Potency, µM (top dose mostly 38.3 µM), usual class: inhibitors | 410,000 tested, 0.13% active | HEK293 cAMP-luciferase reporter cells, luminescence, 24 h;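 note: loss of luciferase light is scored as toxicity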
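Step one: seed cells (200 cells/uL, DMEM with 10% Nu serum, 1% pen-strep). Step two: 12-hour incubation at 37 deg C. Step three: pin 23 nL compound, incubate 24 hr. Step four: add luciferase reagent, read luminescence 12 min later.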
Numbers stand for hits; . = inactive; ? = inconclusive; / = no result given; [ ] = remark or other dose. Unless noted, calls come from the whole dose curve; as a rule, active = well fitted curve in the direction sought with a large enough effect; inconclusive = small, poorly fitted or top-dose-only effect, or another doubt; inactive = no such curve, though single readings can be large; an effect the other way counts as inactive or inconclusive.

SMILES	LDHA inh	GLP1R inv ag	ClpP mod	p53 reactivation	GLP-1R agonist	GLP1R cytotox
CC1CCN(C(=O)c2[nH]cnc2C(=O)Nc2ccon2)CC1	.	.	.	.	.	.
CCCC(=O)N1N=C(c2ccccc2)CC1c1cn(C)c2ccccc12 (centres undefined)	.	?	?	.	.	.
CC(C)c1ccc(CCNC(=O)c2ccc([N+](=O)[O-])cc2)cc1	.	3.55µM	/	.	.	.
COc1cc2c(C#CCCO)c(-c3ccsc3)oc(=O)c2cc1OC	.	.	.	.	.	.
N#Cc1cnc2c(-c3ccccc3)c(-c3ccccc3)nn2c1N	.	.	32µM	.	.	.
COc1c(C(O)CC(C)C)ccc2c1C(=O)OCc1cc(C)cc(O)c1O2 (centres undefined)	.	11µM	.	.	.	.
Cc1ccc(C(C)(C)C)cc1S(=O)(=O)Nc1nc2ccccc2nc1Cl	.	10µM	.	.	.	.
C=CCC(NCc1ccco1)c1ccc(OC)cc1OC (centres undefined)	/	/	/	.	/	/
O=C(NCc1ccccc1CN1CCCC1)c1ccc(S(=O)(=O)Nc2ccccc2F)cc1	.	.	.	/	.	.
CCOc1ccccc1-n1nnnc1SCC(=O)NC(=O)NCc1ccco1	.	.	.	.	.	.
O=C(Nc1ccc(F)cc1)c1ccc(=O)[nH]n1	.	.	/	.	.	.
CCCCc1cc(=O)oc2c(CN3CCN(C)CC3)c(O)ccc12	.	.	.	.	.	.
O=C(CN1C(=O)/C(=C/c2ccccc2Cl)SC1=S)NC1C=CS(=O)(=O)C1 (centres undefined)	.	.	/	.	.	.
COc1ccc(OC)c(NC(=O)CSC2=Nc3ccccc3C3=NC(CC(=O)NCc4ccco4)C(=O)N23)c1 (centres undefined)	.	11µM	.	/	/	.
CCCC(=O)Nc1cccc(NC(=O)c2ccc([N+](=O)[O-])cc2Cl)c1	.	.	.	.	.	.
CCCNC(=O)c1cnn(-c2ccc(C)c(C)c2)c1C1CCN(C(=O)OC(C)(C)C)CC1	.	.	.	/	/	.
COc1ccccc1N1CCN(c2nc(C)nc3c2oc2ccccc23)CC1	.	?	31.6µM	.	.	?
Cc1ccccc1CNC(=O)c1oc2c(c1C)-c1[nH]ncc1CC2	.	.	?	/	/	.
COc1ccc(NC(=S)N2CCCN(Cc3cccc(Cl)c3)C2)cc1	.	8.9µM	/	.	.	.
CCCCCC[n+]1c(-c2ccc(Cl)cc2Cl)csc1Nc1ccccc1	.	10µM	.	.	.	.
CC1(c2ccc3c(c2)OCO3)NC(=O)N(CC(=O)Nc2ccccc2[N+](=O)[O-])C1=O (centres undefined)	.	.	.	.	.	.
N#Cc1nc(-c2ccco2)oc1N1CCN(c2cccc(Cl)c2)CC1	.	.	32µM	.	.	.
CCOC(=O)CCn1c2nc(C)cc(C)c2c(=O)n1-c1ccccc1	.	.	?	.	.	.
COc1ccc2oc(=O)c(C(=O)NCc3ccc(F)cc3)cc2c1	.	.	.	.	.	.
COc1cccc(CNc2nc3nc(C)c(Cl)c(C)n3n2)c1	.	.	32µM	?	.	.
SMILES	LDHA inh	GLP1R inv ag	ClpP mod	p53 reactivation	GLP-1R agonist	GLP1R cytotox
O[C@H]1C[C@H](c2ccccc2)N(CC2CCCCC2)C[C@@H]1n1cc(C2CC2)nn1	.	10µM	.	/	.	?
CCOc1ccccc1C(=O)Nc1cccc2ccc(C)nc12	.	?	32µM	/	/	.
COc1ccc(C(C)C)cc1S(=O)(=O)NCCc1c(C)[nH]c2ccc(C)cc12	.	11.2µM	.	/	/	.
O=C(C1=C(O)C(=O)N(c2ccccc2)C1c1ccc([N+](=O)[O-])cc1)c1cccs1 (centres undefined)	.	.[0.307 µM]	.	.	.	.[0.307 µM]
Clc1ccc(/C=N/Nc2ncnc3ccccc23)cc1Cl	.	?	28µM	?	.	2.2µM
Cc1cc(C)cc(CSc2ccc(S(=O)(=O)N3CCCC3)cn2)c1	.	?	.	.	.	.
O=c1[nH]c2cc3c(cc2cc1CN(Cc1cccnc1)Cc1nnnn1Cc1ccco1)OCCO3	.	.	14.1µM	.	.	.

Screening data as filed in PubChem.
